Assay outcomes from PubChem BioAssay.
BRCA1 expr up – qHTS Assay to Identify Small Molecule Activators of BRCA1 Expression | MCF7-BRCA1-FFLuc reporter, luminescence, 48 h; response scale: scaled: vehicle 0%, 10 µM genistein 100% | Potency, µM (titrated, usually from 46.1 µM), usual class: activators | hit rate 1.1% among 380,000 | AID 624202, 2012; further: nearly all actives have a fitted effect of over 80% in size
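Activators of BRCA1 expression were detected as increased firefly luciferase luminescence in engineered MCF7 cells after 48 h compound incubation. Signals were scaled to genistein 10 microM as full activation.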
GLP1R cytotox – qHTS of GLP-1 Receptor Inverse Agonists: Cytotox Screen; hit rate 0.13% among 410,000; Potency, µM (top dose mostly 38.3 µM), usual class: inhibitors; HEK293 cAMP-luciferase reporter cells, luminescence, 24 h;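 further: loss of luciferase light is scored as toxicity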
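Here, cytotoxicity is scored as loss of luminescence. The MLSMR collection was tested on cells seeded in medium containing 10% Nu serum, with a 24 hr compound exposure preceded by 12 hours of culture.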
GLP1R inv ag – qHTS of GLP-1 Receptor Inverse Agonists (Inhibition Mode). hit rate 1.6% among 410,000. Potency, µM (titrated, usually from 38.3 µM), actives largely listed as inhibitors. HEK293 GLP-1R CRE-luciferase, luminescence, 24 h; GLP-1R form is constitutively active; further: nearly all actives have a fitted effect of over 55% in size
Target sequence (P43220 whole entry, looked up): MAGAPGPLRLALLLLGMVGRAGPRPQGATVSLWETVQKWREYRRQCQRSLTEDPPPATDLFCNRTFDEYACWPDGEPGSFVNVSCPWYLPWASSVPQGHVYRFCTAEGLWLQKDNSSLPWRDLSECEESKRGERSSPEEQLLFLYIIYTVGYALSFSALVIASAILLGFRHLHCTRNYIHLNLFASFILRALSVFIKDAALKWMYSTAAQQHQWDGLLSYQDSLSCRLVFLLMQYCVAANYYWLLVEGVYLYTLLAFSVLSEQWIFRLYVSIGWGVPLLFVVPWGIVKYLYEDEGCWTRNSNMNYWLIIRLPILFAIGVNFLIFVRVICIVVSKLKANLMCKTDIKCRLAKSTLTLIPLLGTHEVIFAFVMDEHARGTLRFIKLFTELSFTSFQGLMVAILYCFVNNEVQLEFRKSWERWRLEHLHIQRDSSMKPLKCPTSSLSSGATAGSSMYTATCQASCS
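Inverse agonism was detected as reduced cAMP-driven luciferase luminescence after 24 h compound treatment. The cells were HEK293 clones expressing constitutively active human GLP-1R with the reporter. Reporter-only and GPR119 cell lines served as counterscreen controls.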
Integrin act MD – qHTS for Activators of Integrin-Mediated Alleviation for Muscular Dystrophy; Potency, µM (highest dose often 38.3 µM), usual class: activators; hit rate 0.064% among 350,000; AID 624291, 2012; alpha7betagal myoblasts, beta-gal FDG fluorescence, 48 h; further: nearly all actives have a fitted effect of over 60% in size
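alpha7betagal+/- myoblasts (passage 13, 250/well) treated 48 h at 37C with compounds at 1:260 dilution of DMSO stock. Lysed, then beta-galactosidase activity read as FDG fluorescence (ex 480/em 540) after 30 min, with pre-read for autofluorescence.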
GLP-1R agonist – qHTS of GLP-1 Receptor Agonists. hit rate 0.007% among 380,000. AID 624172, 2012. HEK293 GLP-1R CRE-luciferase, luminescence, 4-6 h; cells express a hypersensitive GLP-1R form. Glucagon-like peptide 1 receptor (Homo sapiens), P43220. Potency, µM (titrated, usually from 45.6 µM), actives largely listed as activators
Numbers stand for hits; [ ] = remark or other dose. Rows were chosen to be rich in hits. Some 2.7% of all compounds tested hit in one or more screens of this group. The call rests on the fitted dose curve; in most records, active means well fitted curve in the direction sought with a large enough effect; inconclusive means small, poorly fitted or top-dose-only effect, or another doubt; inactive means no such curve, though single readings can be large; an effect the other way counts as inactive or inconclusive.

For CCC(=O)N1c2ccccc2CC1C(=O)NCCc1ccccc1OC (stereo not given) the results were GLP1R cytotox inactive and GLP1R inv ag inactive.
CCCNC(=S)Nc1cc2oc3ccccc3c2cc1OC was read as BRCA1 expr up inactive, GLP1R cytotox inactive, GLP1R inv ag 8.9µM, Integrin act MD inactive and GLP-1R agonist inactive.
`Cc1ccc(C(=O)Nc2ccc3ccccc3c2)cc1` gave BRCA1 expr up inactive, GLP1R cytotox inactive, GLP1R inv ag 5µM, Integrin act MD inactive and GLP-1R agonist inactive.
CN1CCc2c(sc3c2C(=O)NC(c2ccco2)N3)C1 (stereo not given) was read as BRCA1 expr up inactive, GLP1R cytotox inactive, GLP1R inv ag inactive, Integrin act MD inactive and GLP-1R agonist inactive.
`CCCCCOc1ccc(CSc2ncn[nH]2)cc1` gave BRCA1 expr up 2.8µM, GLP1R cytotox inactive, GLP1R inv ag inactive, Integrin act MD inactive and GLP-1R agonist inactive.
`O=C(/C=C/c1ccc2c(c1)OCO2)c1ccc[nH]1` gave BRCA1 expr up 7.9µM, GLP1R cytotox inactive, GLP1R inv ag inactive, Integrin act MD inactive and GLP-1R agonist inactive.
COc1ccc(NC(=O)CCS(=O)(=O)c2cc3c(cc2C)NC(=O)CO3)cc1Cl was read as BRCA1 expr up inactive, GLP1R cytotox inactive, GLP1R inv ag inactive and GLP-1R agonist inactive.
For O=C(CSc1nc2ccccc2o1)Nc1ccc(N2CCOCC2)cc1 the results were BRCA1 expr up inconclusive, GLP1R cytotox inactive, GLP1R inv ag inactive, Integrin act MD inactive and GLP-1R agonist inactive.
For O=C1CCN(Cc2nc(-c3ccc(Cl)cc3)no2)CCN1 the results were BRCA1 expr up inactive, GLP1R cytotox inactive, GLP1R inv ag 4.5µM, Integrin act MD inactive and GLP-1R agonist inactive.
`CCc1ccc(CNC(=O)Cn2nc(C)c3nn(-c4ccc(Cl)cc4)c(C)c3c2=O)cc1` gave GLP1R cytotox inactive and GLP1R inv ag inactive.
`Cc1nc(-c2ccc(NC(=O)Cc3ccccc3)cc2)cs1` gave BRCA1 expr up 8.9µM, GLP1R cytotox inactive, GLP1R inv ag inactive, Integrin act MD inactive and GLP-1R agonist inactive.
`CCOC(=O)c1c(C)oc2ncnc(Nc3ccc(OCC)cc3)c12` gave GLP1R cytotox inactive and GLP1R inv ag inactive.
`CCCc1c(C(=O)N/N=C/C(C)=C/c2ccccc2)nnn1-c1nonc1N` gave BRCA1 expr up inactive, GLP1R cytotox inactive, GLP1R inv ag inactive, Integrin act MD inactive and GLP-1R agonist inactive.
Screening Cc1cccc(Sc2c(C=O)c3ccccc3n2C)c1 returned BRCA1 expr up inactive, GLP1R cytotox inactive, GLP1R inv ag 2.8µM, Integrin act MD inactive and GLP-1R agonist inactive.
Screening CN(/N=C/c1ccc2c(c1)OCO2)c1ccccc1 returned BRCA1 expr up 7.1µM, GLP1R cytotox inactive, GLP1R inv ag inactive, Integrin act MD inactive and GLP-1R agonist inactive.
Screening COc1ccc(-n2c(Cc3ccccc3)nnc2SCc2nc(-c3cccs3)no2)cc1 returned BRCA1 expr up inactive, GLP1R cytotox inactive and GLP1R inv ag inconclusive.
`Cc1ccc(/C=N/NC(=O)c2ccc(N(C)S(=O)(=O)c3ccccc3)cc2)cc1` gave BRCA1 expr up inactive, GLP1R cytotox inactive, GLP1R inv ag 10µM, Integrin act MD inactive and GLP-1R agonist inactive.
`O=C(NCc1cccs1)c1ccncc1` gave BRCA1 expr up inactive, GLP1R cytotox inactive, GLP1R inv ag inactive, Integrin act MD inactive and GLP-1R agonist inactive.
For COc1ccc2c(c1)nc(N)n2Cc1ccccc1 the results were BRCA1 expr up inactive, GLP1R cytotox inactive, GLP1R inv ag inactive, Integrin act MD inactive and GLP-1R agonist inactive.
For Cc1ccc(NC(=O)Nc2ccc(Cl)cn2)cc1 the results were BRCA1 expr up 4.5µM, GLP1R cytotox inactive, GLP1R inv ag inactive, Integrin act MD inactive and GLP-1R agonist inactive.
`CCOc1ccc(N2CC(O)Cn3c2nc2c3c(=O)n(CCCc3ccccc3)c(=O)n2C)cc1` (stereo not given) gave BRCA1 expr up inactive, GLP1R cytotox inactive, GLP1R inv ag 5.6µM, Integrin act MD inactive and GLP-1R agonist inactive.
For CC1(C)C2CCC1(C)C(OCCNCCOC(=O)Nc1ccccc1)C2 (stereo not given) the results were BRCA1 expr up inactive, GLP1R cytotox inactive, GLP1R inv ag 11µM, Integrin act MD inactive and GLP-1R agonist inactive.
C/C(=N\NC(=O)c1ccn(C)n1)c1cccc(NC(=O)c2ccc(C)s2)c1 was read as BRCA1 expr up 11µM, GLP1R cytotox inactive[1.53 µM], GLP1R inv ag inactive, Integrin act MD inactive and GLP-1R agonist inactive.
`c1ccc2c(-c3cncc4ccccc34)cncc2c1` gave BRCA1 expr up inactive, GLP1R cytotox inactive, GLP1R inv ag 2µM, Integrin act MD inactive and GLP-1R agonist inactive.
Screening Cc1[nH][nH]c(=O)c1C(c1c(C)[nH][nH]c1=O)c1cn(Cc2ccc(F)cc2)c2ccccc12 returned BRCA1 expr up inactive, GLP1R cytotox inconclusive, GLP1R inv ag 2µM, Integrin act MD inactive and GLP-1R agonist inactive.
`CN=c1scc(-c2ccc(OC)cc2)n1/N=C(\C)c1cccnc1` gave BRCA1 expr up inactive, GLP1R cytotox inactive, GLP1R inv ag inconclusive, Integrin act MD 5µM and GLP-1R agonist inactive.
Cc1ccc(OCCCSc2ncccn2)cc1C was read as BRCA1 expr up inconclusive, GLP1R cytotox inactive, GLP1R inv ag inconclusive, Integrin act MD inactive and GLP-1R agonist inactive.
Screening CC1CCCCN1C(=O)Cn1c(=O)n(-c2ccc(Cl)cc2)c(=O)c2c3c(sc21)CCC3 (stereo not given) returned BRCA1 expr up inactive, GLP1R cytotox inactive, GLP1R inv ag inactive and GLP-1R agonist inactive.
`C[C@@H]1CN([C@@H](C)CO)C(=O)c2ccccc2-c2ccccc2CO[C@@H]1CN(C)S(=O)(=O)c1ccc(C(F)(F)F)cc1` gave BRCA1 expr up inactive, GLP1R cytotox inactive, GLP1R inv ag 10µM, Integrin act MD inactive and GLP-1R agonist inactive.
CCOc1c(Cl)cc(C(=O)Nc2ccccc2-c2ccccc2)cc1Cl was read as BRCA1 expr up inactive, GLP1R cytotox inactive, GLP1R inv ag 8.91µM, Integrin act MD inactive and GLP-1R agonist inactive.
CC(C)Oc1cccc(C(=O)Nc2ccc(CN3CCOCC3)cc2)c1 was read as BRCA1 expr up inactive, GLP1R cytotox inactive, GLP1R inv ag inactive, Integrin act MD inconclusive and GLP-1R agonist inactive.
Screening COc1ccc(OC)c(NC(=O)c2nc(S(=O)(=O)Cc3ccccc3F)ncc2Cl)c1 returned BRCA1 expr up inactive.
`Cc1cc(C)c(NC(=O)CNC(=O)CN(C)Cc2ccc(Br)s2)c(C)c1` gave BRCA1 expr up inactive, GLP1R cytotox inactive, GLP1R inv ag 6.3µM, Integrin act MD inactive and GLP-1R agonist inactive.
